Inhibition data for 32 molecules are collected here from PubChem BioAssay AID2099 (Broad Institute, 2009).

Out of some 330,000 compounds screened, about 230 (0.07%) were called active. Shown is part of a subset that was picked to be rich in actives. A number with no mark means an inactive call.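 How the source made its calls: active means more than half of a compound's replicate wells show inhibition beyond 50%, single wells judged on their own value; inconclusive means some, but no more than half, of replicates pass 50% inhibition; inactive means no replicate passes 50% inhibition.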

The assay deals with Lysine-specific demethylase 4C (Homo sapiens) (UniProt Q9H3R0). Nature of the assay: JMJD2C H3K9me3 demethylation blockers – biochemical, fluorescence, DELFIA europium, primary screen (AID 2099).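 Further: signal counts dimethyl H3K9 product captured on neutravidin plate; 0% = median of DMSO wells and 100% = 0.3 times that DMSO median.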 Conditions: GST-JMJD2C(1-420) H3K9me3 demethylation, at 2.35 µM, active compounds read high.
Sequence of Lysine-specific demethylase 4C (Homo sapiens) (Q9H3R0 1-420 limits assumed): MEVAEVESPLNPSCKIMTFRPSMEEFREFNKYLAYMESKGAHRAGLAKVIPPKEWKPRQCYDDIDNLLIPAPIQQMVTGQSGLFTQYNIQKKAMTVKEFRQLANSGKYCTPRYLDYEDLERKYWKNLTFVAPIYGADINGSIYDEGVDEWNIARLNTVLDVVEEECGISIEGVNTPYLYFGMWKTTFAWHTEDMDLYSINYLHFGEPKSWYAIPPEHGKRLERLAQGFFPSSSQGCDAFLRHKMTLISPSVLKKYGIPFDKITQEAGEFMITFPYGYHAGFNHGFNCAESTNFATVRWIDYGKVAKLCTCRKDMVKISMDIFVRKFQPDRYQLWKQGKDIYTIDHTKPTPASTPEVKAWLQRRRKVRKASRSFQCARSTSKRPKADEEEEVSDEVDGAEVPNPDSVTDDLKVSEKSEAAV
On to `CC1CCN(C(=O)/C(=C\c2ccccc2F)NC(=O)c2ccccc2)CC1`, for which the inhibition (in general, the change of the read-out against control, counted positive when it falls) was 0.57%.
With `CCC(CO)Oc1cc(NC(=O)c2cccc3ccccc23)c2ncn(C(C)C)c2c1` (configuration not stated), the inhibition was 51.8% (active).
With `NC(=O)c1ccc(N2CCOCC2)nc1`, the inhibition was -3.7%.
As to `CCC(=O)NC(Nc1cc(C)ccn1)(C(F)(F)F)C(F)(F)F`, the inhibition is -10.4%.
Under `O=c1cc(-c2ccccc2)[nH]c2cc(F)ccc12` stands 0.818%; under `CC1CN(C(=O)CCC(=O)NCCCN2CCC(Cc3ccccc3)CC2)c2cc(Cl)ccc2O1` (configuration not stated), 2.61%; under `Cn1ccnc1-c1nnn(-c2ccc(F)cc2)n1`, 1.58%.
With `O=C(c1ccc(S(=O)(=O)N2CCCC2)cc1)N1CCN(c2ccccc2F)CC1`, the inhibition is 5.37%.
For `Cc1ccc(C(=O)CN2C(=O)NC3(CCOc4ccccc43)C2=O)s1` (configuration not stated), the inhibition is 0.803%.
Take `O=C(COC(=O)c1ccccc1NC(=O)c1ccco1)Nc1ccc2c(c1)OC(F)(F)O2`: the inhibition was -7.33%.
Under `O=C(Cc1cccs1)NCc1cccc(C(F)(F)F)c1` stands 2.56%; under `O=C(O)CCCn1cc(NC(=O)COc2cccc(Cl)c2)cn1`, -414%.
Regarding `CCOC(=O)C(=Cc1ccccc1OC)C(=O)OCC`, the inhibition is -1.48%.
As for `CN(CCCC(=O)Nc1nccs1)S(=O)(=O)c1ccc(Cl)cc1`, the inhibition was 9.62%.
Turning to `O=C(OCC1O[C@@H](OC(=O)c2cc(O)c(O)c(O)c2)[C@@H](OC(=O)c2cc(O)c(O)c(O)c2)[C@@H](OC(=O)c2cc(O)c(O)c(O)c2)[C@@H]1OC(=O)c1cc(O)c(O)c(O)c1)c1cc(O)c(O)c(O)c1` (some centres not stated), the inhibition is 97.3% (active).
`O=C(CSCc1c(Cl)cccc1Cl)NN1C(=O)c2ccccc2C1=O`: the inhibition is -14.7%.
Regarding `Cc1ccc(C)c(NC(=O)CCC(=O)N/N=C2/CC(=O)CC(C)(C)C2)c1`, the inhibition is 3.28%.
As to `Cc1noc(C)c1C(=O)OCC(=O)N1CCN(S(=O)(=O)c2ccc3ccccc3c2)CC1`, the inhibition was -0.0421%.
Regarding `Cc1ccc(CSc2nc3[nH]ncc3c(=O)[nH]2)cc1`, the inhibition was -14.5%.
With `COc1cccc(OC)c1C(=O)OCC(=O)/C(C#N)=C(\C)N`, the inhibition was -25.5%.
With `Cc1ccc2oc(C(=O)N3CCN(C)C[C@@H]3C(C)C)c(C)c2c1`, the inhibition was -21.1%.
Under `O=C(NCc1ccc(F)cc1)C(c1ccccc1)N(C(=O)c1csnn1)C1CC1` (configuration not stated) stands -35.4%.
On to `Cc1ccccc1CN1C[C@@H]2C[C@@H](c3ccc4nsnc4c3)N3CCC[C@@]23C1=O`, for which the inhibition is 10.6%.
Regarding `O=C(NCc1cccs1)c1ccc(CS(=O)Cc2ccccc2Cl)o1` (configuration not stated), the inhibition was -4.03%.
With `Cc1ccc(S(=O)(=O)N2CCC(C(=O)OCC(=O)N(C)c3ccccc3)CC2)cc1C`, the inhibition was 10.2%.
With `CN(C)S(=O)(=O)c1ccc(N2CCCC2=O)c([N+](=O)[O-])c1`, the inhibition was 7.65%.
On to `O=C1C=C(c2ccccc2)CCC1`, for which the inhibition is -14.3%.
As for `CN1CCN(CC#CCC2(O)c3ccccc3-c3ccccc32)CC1`, the inhibition was -1.35%.
Under `CSc1ccccc1NC(=O)c1cc(C2CC2)on1` stands 4.43%; under `CC(C)(C)n1nnc(CCc2nnn(C(C)(C)C)n2)n1`, 4.71%; under `COc1ccc(F)c(-c2nc(CN3CCC(c4ccccc4)CC3)c(C)o2)c1`, -8.87%.
Next, `CCOC(=O)c1ccc(NC(=S)N2CCN(c3ccccn3)CC2)cc1`: 21.6%.
